# Test results taken from ChEMBL document CHEMBL4513216, “Probing the Open Global Health Chemical Diversity Library for Multistage-Active Starting Points for Next-Generation Antimalarials” (ACS Infect Dis, 2020).
# Hit rate of the full screen: of about 68,000 compounds, about 2,700 (4%) showed an effect of 50% or more. The sample as a whole holds a higher share of strong results than the screen did.
# System: Plasmodium berghei
# Test: Screen against P. berghei liver stage (PbLuc), transformed with Luciferase, at 2uM
# Assay type: functional, HepG2
# Details: tested at 2 uM
row,SMILES,INHIBITION
1,Cc1ccc(N2CCN(C(=O)CCc3n[nH]c(C)n3)CC2=O)cc1,19.75%
2,CC(C)n1cnnc1CN(C)Cc1ccoc1,33.78%
3,CNC(=O)c1cccc(CNC(C)c2cc(Cl)ccc2OC)c1 (stereo unspecified),19.81%
4,O=C1CCCC2=Nc3nonc3NC(c3ccc(Cl)cc3Cl)C12 (stereo unspecified),-53.9%
5,CC(=O)N1CCC(c2ccnc(Nc3cnccn3)n2)C1 (stereo unspecified),28.45%
6,O=C(Nc1cccc(CNCc2cccs2)c1)C1CCCC1,-5.15%
7,O=C(Cc1c[nH]c2ccccc12)N1CCC(Nc2cccnn2)CC1,-32.2%
8,O=C(c1ccc2nccnc2c1)N1CCN(CCO)[C@@H]2CS(=O)(=O)C[C@@H]21,14.82%
9,CCOc1ncccc1C(=O)NC1CC(=O)N(CC(F)(F)F)C1 (stereo unspecified),-27.19%
10,Cc1ccc(CN2C[C@@H](OCc3ccccn3)[C@H]3COC[C@H]32)o1,-4.92%
11,Cc1nn(C)cc1C(=O)N1CCCn2nc(CN3CC[C@H](F)C3)cc2C1,-11.76%
12,CN(Cc1ccccc1F)Cc1cc2c(cc1Br)OCCO2,12.68%
13,Cc1cc(S(=O)(=O)Nc2cccc(I)c2)sc1C(=O)O,-21.72%
14,CCC1CN(CCC(=O)N(C)C)CCN1CCOC (stereo unspecified),-7.41%
15,Cc1nc2ncc3c(=O)n(C)ccc3n2n1,-42.16%
16,NC(=O)c1cc2c(nc1CC1CCCCO1)CCC2 (stereo unspecified),38.83%
17,Cc1cccc(OCCN2CCC(c3ccnn3CCO)CC2)c1,7.13%
18,Cn1c(SCC2OCCc3ccccc32)n[nH]c1=O (stereo unspecified),54.53%
19,CN(Cc1noc(C2CC2)n1)C1CCN(CCn2cccn2)C1 (stereo unspecified),10.1%
20,O=C1N(CCc2ccccc2)CCCC12CCN(C(CO)CO)C2 (stereo unspecified),57.92%
21,CCOC(=O)c1cnn(C2CCN(C(=O)CC(C)(C)C)CC2)c1N,-40.25%
22,CSc1nnc(C2CCN(C(=O)N3CCCC3)CC2)n1C,5.83%

row,SMILES,INHIBITION
1,CS(=O)(=O)N1CCC(NCC2(N3CCOCC3)CCCCC2)CC1,7.67%
2,CCC1CN(Cc2nc(C(C)C)no2)CCC(=O)N1Cc1ccccc1 (stereo unspecified),8.14%
3,Cc1ccsc1C(=O)NC(C)c1ccc2c(c1)CCC(=O)N2 (stereo unspecified),0.48%
4,Cn1nc(CNC(=O)NCc2ccc(Cl)cc2)c2c1CCOC2,-18.29%
5,O=C(NCC1(O)COCCN(Cc2ccc(O)cc2)C1)c1cnccn1 (stereo unspecified),30.1%
6,CN(C[C@@H]1CCC[C@@H]2CN(Cc3cccnc3)C[C@@H]21)C1CC1,61.09%
7,O=C(O)CCn1ccc(=O)c2cc(F)ccc21,55.73%
8,COc1c(CNC2CCN(c3ccccn3)CC2)c(C(C)C)nn1C,-11.2%
9,CCc1ccc(-c2c(C)c(-c3cnn(C)c3)nc(N)c2C#N)o1,49.25%
10,CC(C)N(C(=O)CCc1ccco1)C1CCOCC1,76.6%
11,c1cncc(CN2CCC(c3ccc4c(c3)OCO4)CC2)c1,17.24%
12,O=C(N1CCOCC1)N1CCc2ncc(CN3CCCCC3)n2CC1,56.25%
13,CS(=O)(=O)N1CC2(CCN(C(=O)c3ccncc3)CC2)c2ccccc21,9.53%
14,CSCCC(=O)N1CCN(CC(O)C(C)(C)C)CC1 (stereo unspecified),32.1%
15,Cc1cc(C)n(CC2CCCN2C(=O)c2c(C)noc2C)n1 (stereo unspecified),-27.28%
16,Cc1nc(NC(=O)c2ccc(-n3ncc(C#N)c3N)cc2)sc1C,78.98%
17,O=C(C1CCOC1)N1CCN(Cc2ccncc2)c2ncccc2C1 (stereo unspecified),31.08%
18,CN(C)Cc1cn(-c2ccccc2C(=O)NCCC2CCCN2C)cn1 (stereo unspecified),16.43%
19,O=C(CN1CCCC(O)C1)NC(=O)NCc1cccs1 (stereo unspecified),-4.29%
20,O=C(NC1CC1)c1cc(Cl)ccc1-n1cnnn1,-14%
21,O=C(NCC1CCN(c2ncccn2)CC1)c1cnccn1,26.66%
22,Cc1cc(N(C)C)nc(N2CCN(Cc3nccn3C)CC2)n1,50.61%

row,SMILES,INHIBITION
1,c1ncn(CC2CN(Cc3nc(C4CC4)no3)CCO2)n1 (stereo unspecified),60.64%
2,CCc1cccc(NS(=O)(=O)c2cc(C)c(C(=O)O)s2)c1,58.69%
3,Cc1ccc(N(CC(=O)N2CCCCC2)C(=O)C2CCCO2)cc1 (stereo unspecified),-82.35%
4,COc1ccc(NC(=O)CN2CCS(=O)(=O)CC2)cn1,-9.39%
5,Cc1cc(CN2C[C@H](N3CCOCC3)[C@@H]3OCCC[C@@H]32)oc1C,-0.23%
6,Cc1cccc(C(=O)N2CCN(C)CC2)c1NC(=O)c1ccncc1,29.22%
7,O=C(c1ccc(F)c(F)c1)N1CCC[C@]2(C[C@@H](OCC3CC3)CO2)C1,13.04%
8,CN(C)c1ccnc(N2CCC(NCCOc3ccccc3)CC2)n1,-55.42%
9,CCN(C)S(=O)(=O)N1C[C@H]2CC[C@@H](C1)N(Cc1cscn1)C2=O,48.21%
10,CC[C@@H](CO)Nc1nccc(-c2c[nH]c3cc(C(=O)OC)ccc23)n1,17.01%
11,O=C(Cn1cccn1)NCC1CCCN(Cc2ccccc2)C1 (stereo unspecified),81.59%
12,COc1ccc(N2CCC(N(C)C(=O)Nc3ccncc3)CC2)cc1,-18.09%
13,CCN(CCc1nc2cc(C)ccc2[nH]1)C(=O)[C@@H](N)Cc1c[nH]cn1,-2.23%
14,CCOCCn1c(=O)[nH]c2cc(C(=O)N(C)Cc3nc(C)c[nH]3)ccc21,11.64%
15,CCN1C(=O)CCCC12CCCN(C(=O)c1cc(C)oc1C)C2 (stereo unspecified),19.09%
16,Cc1nc(C2CCCN(C(=O)c3cnn(C4CCCCC4)c3)C2)no1 (stereo unspecified),-31.72%
17,CC[C@@H](Cn1ncc2ccccc2c1=O)NC(=O)c1cnccn1,-10.89%
18,O=C(c1ccccc1-c1nc[nH]n1)N1CCOC(C(F)(F)F)C1 (stereo unspecified),-99.7%
19,Cc1noc(C)c1CNc1cccc(C(=O)N2CCCC(O)C2)c1 (stereo unspecified),-82.3%
20,Cc1n[nH]c(C)c1CNC(=O)CSCc1ccccc1Cl,37.77%
21,Cn1ccnc1CN(CCO)C(=O)c1cnc2ccccc2c1,29.71%
22,Cn1ccc(CN2CCC(NC(=O)C3CCCCC3)CC2)cc1=O,-24.26%

row,SMILES,INHIBITION
1,CC(NC(=O)c1cc(-c2cccc(Cl)c2)no1)C(=O)N1CCCC1 (stereo unspecified),24.29%
2,NC(=O)C1CN(C(=O)Nc2ccc(SC(F)(F)F)cc2)CCO1 (stereo unspecified),-31.17%
3,Cc1cccc(C)c1OC1CN(C(=O)C2CCCN(C(=O)N(C)C)C2)C1 (stereo unspecified),10.04%
4,Cc1c(C(=O)N2CC(=O)N(C)C2)nnn1-c1cccc2cccnc12,57.5%
5,Cc1noc(Cl)c1CCC(=O)N1CCN(Cc2ccncc2)CC1,62.13%
6,CCC1c2ccsc2CCN1C(=O)NCc1ccc(C)nc1 (stereo unspecified),11.09%
7,Cc1cc(-c2ccc(C(C)N3CCOCC3)cc2)cnc1N (stereo unspecified),-38.09%
8,CCCc1nc(CN2CCOC(Cn3cncn3)C2)no1 (stereo unspecified),37.52%
9,CC(C)(C)c1nc(CN2CCC(N3CCCCC3)CC2)no1,40.47%
10,CN(C(=O)c1cccc(C#N)c1)c1nnc(C2CCOC2)s1 (stereo unspecified),53.95%
11,COc1ncccc1CNC1CCc2c(ccc(=O)n2CC2CC2)C1 (stereo unspecified),24.04%
12,CC(C)COC(C)C(=O)N1CCCCC1 (stereo unspecified),30.68%
13,Cc1ccccc1OCCC(=O)N1CCCC(n2cncn2)C1 (stereo unspecified),2.08%
14,O=C(NCC1CCOC1)c1csc(Cc2ccccc2)n1 (stereo unspecified),28.14%
15,Cc1ccc2c(c1)c(CNC(=O)C1CCN(CC(N)=O)CC1)nn2C,58.53%
16,c1cnn(C[C@@H]2C[C@@H]3CN(CC4CC4)CC[C@@H]3N2c2nccs2)c1,-11.68%
17,CC(C(=O)NCCc1cccs1)N1CCC(n2ccnc2)CC1 (stereo unspecified),-22.69%
18,O=C(c1ccco1)N1CCOC2(COCCN(c3ncccn3)C2)C1 (stereo unspecified),36.06%
19,CCN(Cc1cccc(Cl)c1)Cc1ncc(C(C)(C)C)o1,81.59%
20,NC(=O)C1CCN(C(=O)NCc2ccccc2-n2cccn2)C1 (stereo unspecified),32.41%
21,CC(C)C(O)CCNC(=O)Nc1cc(F)ccc1-n1cccn1 (stereo unspecified),37.43%
22,O=C1[C@H]2CN(Cc3ccncc3)C[C@H]2CN1c1cncnc1,54.41%

row,SMILES,INHIBITION
1,CN(Cc1cn2c(n1)CN(Cc1ccsc1)CC2)Cc1ccco1,-9.48%
2,CN1CCC2(COCc3cnc(N4CCOCC4)nc32)C1 (stereo unspecified),18.97%
3,CN(CCCNc1cc(N2CCCC2CO)ncn1)S(C)(=O)=O (stereo unspecified),22.75%
4,CN(Cc1cccc(F)c1)C(=O)CN1CCCC(Cn2cncn2)C1 (stereo unspecified),53.1%
5,CNc1cc(C2CCCN(C(=O)c3ccc(=O)[nH]n3)C2)ccn1 (stereo unspecified),27.54%
6,Cc1cc(-c2ccccc2C(=O)O)nc(C2CCCCN2C)n1 (stereo unspecified),11.52%
7,c1cnn(CC2CCCN2c2ncnc3ccsc23)c1 (stereo unspecified),-16.42%
8,CCc1nnc(NC(=O)N(CCOC)Cc2ccc(C)o2)s1,83.98%
9,O=c1cc(CN2CCCC(CCc3c(F)cccc3F)C2)[nH]c(=O)[nH]1 (stereo unspecified),-21.63%
10,Cn1cc(C2COC3(CCN(C(=O)c4ccsc4)CC3)C2)cn1 (stereo unspecified),-0.38%
11,COc1cccc2c1ccn2CCNC(C)=O,-7.17%
12,CC(N)C(=O)N1CCC(Oc2cccc(C(F)(F)F)c2)CC1 (stereo unspecified),48.21%
13,CN(CCCNC(=O)c1cccc(OCC(N)=O)c1)CC(F)(F)F,-163.17%
14,Cc1nc(C2CCCN(C(=O)Cn3ccccc3=O)C2)sc1C (stereo unspecified),14.77%
15,Cn1ccc(CN2CCCC23CCN(Cc2cccc(F)c2)CC3)n1,1.81%
16,Cc1cccc(-c2nc(C)nn2CC(=O)NC2CCCC2)c1,25.74%
17,N[C@H]1CN(Cc2cnc(N3CCCC3)nc2)C[C@@H]1C1CC1,22.18%
18,O=C(C1CCCC1)N1C[C@@H]2CCN(c3cnccn3)C[C@@H]2C1,28.75%
